AmpC no deterg – qHTS Inhibitors of AmpC Beta-Lactamase (assay without detergent). hit rate 0.52% among 330,000. Potency, µM (highest dose often 57.1 µM), hits mostly inhibitors. AmpC nitrocefin hydrolysis, absorbance 480 nm, 0.0001% Triton. AID 485341, 2010; further: nearly all actives have a fitted effect of over 20% in size
Target sequence (P00811 whole entry, looked up): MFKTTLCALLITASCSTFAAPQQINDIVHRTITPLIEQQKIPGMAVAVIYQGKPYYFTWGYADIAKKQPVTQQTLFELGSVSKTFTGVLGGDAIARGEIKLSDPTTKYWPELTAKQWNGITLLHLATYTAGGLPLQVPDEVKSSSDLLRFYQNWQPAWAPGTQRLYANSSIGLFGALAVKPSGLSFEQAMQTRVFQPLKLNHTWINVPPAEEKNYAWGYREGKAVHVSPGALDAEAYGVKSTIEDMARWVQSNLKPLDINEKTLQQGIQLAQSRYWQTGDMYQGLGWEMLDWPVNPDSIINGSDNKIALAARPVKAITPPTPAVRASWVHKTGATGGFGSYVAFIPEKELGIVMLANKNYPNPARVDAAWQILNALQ
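20 mM phosphate pH 7.0 + 0.01% (detergent screen) or 0.0001% Triton X-100; 5.3 nM AmpC reagent; cpd preinc 15 min RT; nitrocefin (800 uM stock) to start; A480 q20 s × 4 min; Activity was normalised to no-enzyme and no-compound control wells.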
AmpC inh detg – qHTS Inhibitors of AmpC Beta-Lactamase (assay with detergent); P00811; AmpC hydrolysis of nitrocefin, absorbance 480 nm, 0.01% Triton; Potency, µM (doses to about 114 µM), most hits filed as inhibitors; hit rate 0.041% among 370,000; AID 485294, 2010; further: nearly all actives have a fitted effect of over 25% in size
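AmpC (5.3 nM in the dispensed reagent) in 20 mM phosphate pH 7.0 with 0.01% (detergent screen) or 0.0001% Triton X-100 was preincubated with compounds for 15 min at room temperature. Nitrocefin was then added from an 800 uM solution, and hydrolysis was followed at 480 nm.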
RE007 growth inh – qHTS Assay for Inhibitors of the HIV-1 protein Vpr; AID 651644, 2012; hit rate 0.21% among 360,000; S. pombe RE007 Vpr strain, BacTiter-Glo ATP luminescence, 24 h; Potency, µM (series often up to 92.2 µM), hits mostly inhibitors; active means well fitted falling curve with a large enough effect; inconclusive means small, poorly fitted or top-dose-only effect; inactive means no such curve, though single readings can be large or run the other way; further: nearly all actives have a fitted effect of over 50% in size
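Fission yeast strain RE007, carrying one chromosomally integrated HIV-1 vpr copy, was seeded at OD 0.01 in PMG+AL medium with 23 nL pinned compound. After 24 h at 30 °C and 99% humidity, viability was read by BacTiter-Glo luminescence.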
Sm TGR inh – qHTS Assay for the Inhibitors of Schistosoma Mansoni Peroxiredoxins | Schistosoma mansoni thioredoxin glutathione reductase (TGR), Q962Y6 | purified TGR, DTNB reduction, TNB absorbance 405 nm | Potency, µM (titrated, usually from 114 µM), usual class: inhibitors | hit rate 3% among 360,000; further: nearly all actives have a fitted effect of over 60% in size
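TGR 20 nM + NADPH 100 uM (dispensed conc.), cpd preinc 15 min RT; start with NADPH (500 uM addition) then DTNB (15 mM addition). Kinetic TNB absorbance, 405 nm filter. Four-parameter Hill fit across titration.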
AMA1-RON2 inh – qHTS for Inhibitors of AMA1-RON; Towards Development of Antimalarial Drug Lead: Primary Screen; AlphaScreen AMA1-biotinylated RON2 peptide binding; Potency, µM (highest dose often 58.2 µM), usual class: inhibitors; hit rate 0.2% among 360,000; AID 720542, 2013; further: nearly all actives have a fitted effect of over 45% in size
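AMA1 (3D7) with his tag at 25 nM final met compounds first, then biotinylated RON2 peptide at 25 nM; detection used donor plus acceptor beads, 10 µg/mL apiece, read by AlphaScreen after 30 min at room temperature.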
Large screens that a line does not name were inactive; ! = a repeat was not active. Rows were chosen to be rich in hits. Some 3.2% of all compounds tested hit in one or more screens of this group. Unless noted, the call rests on the fitted dose curve; in most records, active means well fitted curve in the direction sought with a large enough effect; inconclusive means small, poorly fitted or top-dose-only effect, or another doubt; inactive means no such curve, though single readings can be large; an effect the other way counts as inactive or inconclusive.

CCc1nnc(SCC(=O)N(CC)c2ccccc2)c2cc3oc(C)cc3n12	none (no result: AmpC no deterg, RE007 growth inh, AMA1-RON2 inh)
CC(=O)NC(c1ccco1)c1cc(Cl)c2ccc(N(C)C)nc2c1O (stereo not given)	Sm TGR inh 4µM (no result: RE007 growth inh, AMA1-RON2 inh)
Cc1nnc(SCC2=C(C(=O)O)N3C(=O)C(NC(=O)c4cc(F)c(F)cc4Cl)C3SC2)s1 (stereo not given)	AmpC inh detg inconclusive, Sm TGR inh 16µM
O=C(O)C1=C[C@@H](c2ccccc2)C[C@@H](OCc2ccc(CO)cc2)O1	Sm TGR inh inconclusive
O=C(Nc1nc2n(n1)C(c1ccc(Cl)cc1)C=C(c1ccccc1)N2)c1ccco1 (stereo not given)	none (no result: AmpC no deterg, RE007 growth inh, AMA1-RON2 inh)
Cc1cccc(NC(=O)CCn2cnnn2)c1C	none (no result: AmpC no deterg, RE007 growth inh, AMA1-RON2 inh)
Cc1nnc(SCC2=C(C(=O)O)N3C(=O)C(NC(=O)COc4ccccc4)C3SC2)s1 (stereo not given)	Sm TGR inh 7.9µM
CCOC(=O)C(C(=O)OCC)C(C(=O)OCC)N1CCOCC1 (stereo not given)	Sm TGR inh 0.631µM
O=C(c1ccc(-c2ccc([N+](=O)[O-])cc2)o1)N1CCCCC1	Sm TGR inh 45µM
NS(=O)(=O)c1ccc(NC(=S)NCc2ccccc2)cc1	AmpC inh detg inconclusive
COc1ccc2c(c1)c(C(O)CN1CCN(Cc3ccc4c(c3)OCO4)CC1)c(C)n2C (stereo not given)	Sm TGR inh 25.1µM
C=C(C)CSc1nc(N)c(C#N)c(-c2ccc(C)cc2)c1C#N	Sm TGR inh 35µM (no result: AmpC no deterg)
Cc1cc(C)c(S(=O)(=O)NCC(c2ccco2)S(=O)(=O)c2cccs2)c(C)c1 (stereo not given)	Sm TGR inh 0.28µM (no result: AmpC no deterg, RE007 growth inh, AMA1-RON2 inh)
CCN1CCN(C(=O)Cn2ncc3c4ccccc4n(Cc4c(C)cc(C)cc4C)c3c2=O)CC1	none (no result: AmpC no deterg, RE007 growth inh, AMA1-RON2 inh)
CC(NC(=O)Nc1ccc(Cl)cc1)C(c1cccs1)N1CCOCC1 (stereo not given)	AmpC no deterg 2.5µM, AmpC inh detg inconclusive
Cc1sc2nc(C(C)C)nc(SCC(=O)NC3CC3)c2c1C	AmpC inh detg 14µM
Cc1cc2c(s1)c1c(C)nn(Cc3ccccc3F)c(=O)c1n2C	none (no result: RE007 growth inh, AMA1-RON2 inh)
CCCCOc1ccc(-c2nnn(CC(=O)NCc3ccco3)n2)cc1	none
O=[N+]([O-])c1c(Nc2ccc(O)cc2)cc(Cl)c2nonc12	Sm TGR inh 0.32µM (no result: RE007 growth inh)
CCCN(CC(=O)Nc1ccccc1C)C(=O)c1ccc2ccccc2n1	none
COc1ccc(N2CSC3=C(C#N)C(c4cc(OC)ccc4OC)CC(=O)N3C2)c(OC)c1 (stereo not given)	AmpC inh detg inconclusive, Sm TGR inh inconclusive
CCn1c(C)c(C2=CCN(S(=O)(=O)c3ccccc3)CC2)c2ccccc21	AmpC no deterg 18µM, Sm TGR inh inconclusive
CC(C)(C)C1=CC=C(C(C)(C)C)C(=O)C1=O	Sm TGR inh 25µM (no result: RE007 growth inh, AMA1-RON2 inh)
CCOC(=O)N1CCc2c(sc3c2c(=O)n(-c2ccc(CC)cc2)c(=O)n3CC(=O)c2ccc(F)cc2)C1	none (no result: AmpC no deterg, RE007 growth inh, AMA1-RON2 inh)
COc1ccc2ccccc2c1/C=N\NC(=O)c1ccc(C)s1	AmpC no deterg 11µM
Cc1ccc(C)c(NC(=O)Cn2c(=O)n(CC(=O)NCCc3ccccc3)c(=O)c3ccccc32)c1	none (no result: AmpC no deterg, RE007 growth inh, AMA1-RON2 inh)
COc1cc2c(cc1NCc1ccc3c(c1)OCO3)oc1ccccc12	AMA1-RON2 inh 32µM
O=C(COc1ccc(F)cc1)Nc1nnc(SCc2cc(=O)n3ccccc3n2)s1	none (no result: AmpC no deterg, RE007 growth inh, AMA1-RON2 inh)
CC(=NCc1ccco1)c1c(O)n(C)c(=O)n(C)c1=O	none
O=C(/C=C/c1ccco1)Nc1cccc(NC(=O)/C=C/c2ccco2)n1	none
O=C1CC(N2CCC(c3nc4ccccc4o3)CC2)C(=O)N1Cc1cccs1 (stereo not given)	AmpC inh detg inconclusive, RE007 growth inh inconclusive, Sm TGR inh 50µM
CC(=O)OCC1=C(C(=O)O)N2C(=O)[C@@H](NC(=O)Cc3cccs3)[C@H]2SC1	AmpC no deterg 8.9µM, AmpC inh detg 7.1µM, Sm TGR inh inconclusive
Cc1ccc(C)c(C(=O)COc2ccc(C)nc2[N+](=O)[O-])c1	Sm TGR inh 11µM
CC1(C)S[C@@H]2[C@H](NC(=O)COc3ccccc3)C(=O)N2C1C(=O)OCC1CCCCC1 (stereo not given in full)	none (no result: AmpC no deterg, AmpC inh detg, Sm TGR inh)
COc1cc2ccccc2cc1C(=O)N1CCCC(C(F)(F)F)C1 (stereo not given)	none
CCOc1ccc(C(=O)NC2C(=O)N3C(C(=O)O)=C(COC(C)=O)CSC23)cc1OCC (stereo not given)	AmpC inh detg inconclusive, Sm TGR inh 22µM
CCc1ccc2[nH]c(=O)c(C(c3nnnn3CC3CCCO3)N3CCCc4ccccc43)cc2c1 (stereo not given)	Sm TGR inh 35µM
O=C(CSc1nc2c(cnn2-c2ccc(F)cc2)c(=O)[nH]1)Nc1ccccc1C(F)(F)F	none (no result: AmpC no deterg, RE007 growth inh, AMA1-RON2 inh)
COc1cc(CN2CCCCC2C(=O)Nc2ccc(Oc3ccccc3)nc2)ccc1O (stereo not given)	Sm TGR inh 1.8µM
COCC(C)NC(=O)c1ccc2c(c1)S(=O)(=O)c1ccccc1C2=O (stereo not given)	none
COc1ccc(-c2cc(C(F)(F)F)nc(S(=O)(=O)CCC(=O)N3CCOCC3)n2)cc1	Sm TGR inh 28µM
Cc1ccc(C)c(S(=O)(=O)Nc2ccc(O)c(Sc3ncn[nH]3)c2)c1	Sm TGR inh 50µM
COc1cc(C)c(NC(c2ccccc2)c2ccccc2)cc1OC	AMA1-RON2 inh 35µM
CSc1nc(NCCOCCO)c2sc3nc(-c4ccco4)c4c(c3c2n1)CCC4	AmpC inh detg inconclusive, Sm TGR inh 3.2µM
Cc1c(Cl)cccc1NS(=O)(=O)c1ccc2c(c1)C1C=CCC1C(c1ccc(C(=O)O)cc1)N2 (stereo not given)	Sm TGR inh 20µM, AMA1-RON2 inh inconclusive
CCOc1ccccc1NC(=O)c1c(NC(=O)Cc2ccc(OC)cc2)sc2c1CCC2	none (no result: AmpC no deterg, RE007 growth inh, AMA1-RON2 inh)
COc1cc(OC)c(NC(=O)c2c(C)nn(-c3ccc(C)cc3)c2-n2cccc2)cc1Cl	none (no result: AmpC no deterg, RE007 growth inh, AMA1-RON2 inh)
Cc1ccc(S(=O)Cc2ccc(C(=O)NC3CCCCCC3)o2)cc1 (stereo not given)	Sm TGR inh inconclusive (no result: AmpC no deterg, RE007 growth inh, AMA1-RON2 inh)
CC(C)C1C(=O)N(Cc2cn(CCC3OCCO3)nn2)CCS(=O)(=O)N1Cc1ccc(-c2cccc(N(C)C)c2)cc1 (stereo not given)	AMA1-RON2 inh 18µM (no result: AmpC no deterg, AmpC inh detg, Sm TGR inh)
O=C1C=CC(=O)N1CCCCCCN1C(=O)C=CC1=O	AmpC inh detg inconclusive, RE007 growth inh 8.9µM

High-throughput results (PubChem BioAssay)
